This passage reports z-score results from PubChem BioAssay.

The structures appear in SMILES notation. Unmarked numbers belong to inactive results.

The test is described as follows: E. coli growth modulation, two-sided OD650, primary screen, E. coli filamentation project, strain DRC41, 24 h (AID 1093).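 Also: MC1000 strain lacking acrAB efflux and sulA so SOS filamentation is blocked; test concentration not given here.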 The settings on record: OD650, 24 h, higher = more signal, called active from +8 up or from −8 down.
Consider `OB1C=CCC(CCc2ccccc2)O1` (stereo not given), for which the z-score is 1.96.

For the molecule `CCCCCCc1nc(-c2ccc(-c3ccc(Cl)c(Cl)c3)o2)c(C)c2c1[Si](C(C)C)(C(C)C)OC2`, the z-score is -0.0336.

`O=C1NC(=O)C2C1C=CC(C(O)C=Cc1ccc([N+](=O)[O-])cc1)N2Nc1ccc(Cl)cc1Cl` (stereo not given): the z-score was -2.27.

As for `Cc1ccc(S(=O)(=O)N2C[C@@H](C(=O)O)[C@H](Sc3ccccc3)C[C@H]2c2ccccc2)cc1`, the z-score was -0.385.

Regarding `COC(=O)[C@@]1(Cc2ccccc2)[C@H]2c3cc(C(=O)N(C)C)n(CCc4c[nH]c5ccc(O)cc45)c3C[C@H]2CN1C(=O)c1ccccc1`, the z-score was 0.488.

On to `C=CC[C@]1(C(N)=O)COC(c2ccc(OCCCO)cc2)=N1`, for which the z-score is 1.27.

With `O=C(CS)NCCCCCNC(=O)[C@@H]1C[C@@H]2C(=O)NCC(=O)N2[C@@H]1c1ccc(O)cc1`, the z-score is 2.13.

Turning to `COc1cc(OC)c(C(O)C2C=CC3C(=O)NC(=O)C3N2Nc2ccccn2)cc1Br` (stereo not given), the z-score was -0.564.

As to `NC(=O)[C@@]1(Cc2ccccc2)N=C(c2ccc(OCCCO)cc2)O[C@H]1c1ccccc1`, the z-score is 1.95.

As for `C=CCN1C(=O)[C@]2(O[C@H](CCO)[C@@H]([Si](C)(C)c3ccc(OC)cc3)[C@@H]2C)c2cc(N(C=O)c3ccccc3)ccc21`, the z-score was 1.03.

In the case of `O=C(CS)NCCCCCNC(=O)[C@H]1C[C@H]2C(=O)NCC(=O)N2[C@H]1c1cccc(OCCO)c1`, the z-score is 0.663.

On to `CC(c1ccccc1)C(O)C1C=CC2C(=O)N(C)C(=O)C2N1NC(=O)OC(C)(C)C` (stereo not given), for which the z-score is 0.0596.

As for `CO[C@H]1O[C@H](CO)[C@@H](OC(=O)Nc2ccccc2)[C@@H]2OC(=O)[C@@H](Cc3ccc4ccccc4c3)C/C=C/C[C@H](Cc3ccc4ccccc4c3)C(=O)O[C@@H]12`, the z-score was 2.64.

In the case of `CCCC[C@@H]1C[C@H]1[C@@H](NC(=O)c1cccnc1)c1ccc(Cl)cc1`, the z-score is -3.26.

With `[N-]=[N+]=NCc1ccccc1[C@@H]1OC(c2ccc(OCCCO)cc2)=N[C@]1(CCS(=O)(=O)c1ccccc1)C(N)=O`, the z-score was 0.901.

In the case of `COc1ccc(CCNC(=O)[C@@]2(c3ccc([N+](=O)[O-])cc3)CC(=O)N(CC34CC5CC(CC(C5)C3)C4)[C@@H]2c2ccc(CO)cc2I)cc1`, the z-score is 0.376.

With `COC(=O)[C@H](Cc1ccccc1)N[C@H](/C=C/C1CC1)[C@@H](O)Cc1ccccc1`, the z-score was 1.04.

Take `COc1ccc(C(O)C2C=CC3C(=O)N(C)C(=O)C3N2N(c2ccccc2)c2ccccc2)c2ccccc12` (stereo not given): the z-score is -1.27.

In the case of `CC(C)(C)OC(=O)CC[C@]1(C(N)=O)N=C(c2ccc(OCCCO)cc2)O[C@H]1c1ccccc1`, the z-score was 0.152.

For the molecule `COC(=O)[C@@]1(Cc2ccccc2)[C@H]2c3cc(C(=O)N(C)C)n(Cc4ccc(OC)c(OC)c4)c3C[C@H]2CN1C(=O)c1ccccc1`, the z-score was -0.793.

On to `COCC(=C=CC[C@H](O)c1ccccc1OCCO)CCO`, for which the z-score is 0.309.

Turning to `[N-]=[N+]=NCc1ccccc1[C@@H]1OC(c2ccc(OCCCO)cc2)=N[C@]1(CCS(=O)(=O)c1ccccc1)C(=O)N1CCCCC1`, the z-score was 0.622.

As for `C=C(C)[C@@H]1CC=C(C(O)C2C=CC3C(=O)NC(=O)C3N2Nc2ccc(Cl)cc2Cl)CC1` (stereo not given in full), the z-score is -2.91.

Consider `O=C(O)[C@H]1C[C@H]2C(=O)N3CCC[C@H]3C(=O)N2[C@H]1c1ccc(O)cc1`, for which the z-score is 0.863.

Take `[N-]=[N+]=Nc1ccccc1C[C@]1(C(=O)NCC(O)CO)N=C(c2ccc(OCCCO)cc2)O[C@H]1c1ccccc1` (stereo not given in full): the z-score was 0.291.

As for `CC(C)OC(=O)C=C1C[C@@H](c2cccc(Cl)c2)O[C@@H](c2cccc(Cl)c2)O1`, the z-score is -0.391.

Consider `COC(=O)[C@@]1(Cc2ccc(F)cc2)[C@H]2c3cc(C(=O)N(C)C)n(Cc4cc(C)n(C)n4)c3C[C@H]2CN1C(=O)c1ccccc1`, for which the z-score is -0.38.

For `[N-]=[N+]=NCc1ccccc1C[C@@]1(C(=O)NCC(O)CO)N=C(c2ccc(OCCCO)cc2)O[C@@H]1c1ccccc1` (stereo not given in full), the z-score was 0.627.

As for `COC(=O)[C@@]1(Cc2ccc(OC)cc2)[C@H]2c3cc(C(=O)N4CCCC4)n(CCc4ccc(O)c(O)c4)c3C[C@H]2CN1C(=O)c1ccccc1`, the z-score is -0.765.

`CC(c1ccccc1)C(O)C1C=CC2C(=O)N(c3ccccc3)C(=O)C2N1Nc1ccccc1` (stereo not given): the z-score is -0.702.

As to `O=C1OCCC/C=C\[C@H]2OC34C=CCN(c5ccc6ccccc6c5)C(=O)[C@H]3N(CCCCCO)C(=O)[C@@H]4C12` (stereo not given in full), the z-score was -0.72.

On to `C#CCN1[C@@H](Cc2ccc(O)cc2)C(=O)O[C@H](Cc2ccccc2)[C@@H]1/C=C/C1CC1`, for which the z-score is -0.495.

In the case of `COCCCNC(=O)[C@@H]1c2ccccc2C(=O)N(Cc2ccccc2)[C@H]1c1ccc(CO)cc1`, the z-score is -0.167.

Regarding `COc1cc2c(cc1O)C(c1cccs1)N(Cc1ccc([N+](=O)[O-])o1)CC2` (stereo not given), the z-score was -0.73.

For the molecule `C=C(CCCC)/C(=C/C[C@@H](OC(C)=O)c1ccccc1OCCO)c1cc(C(=O)OC)ccc1OC`, the z-score was 0.531.
